Shiga inhibitor – inhibitors of Shiga toxin in Vero cells; Vero cells, Shiga toxin protein synthesis inhibition reporter; inhibition, % at 38.7 µM; 290,000 tested, 9.2% active; AID 2315; in the data active = inhibition mostly above about 28%, no sharp cut-off; inactive = mostly below about 43%
Cycloheximide cs – counter-screen hit for Shiga toxin inhibitors, cycloheximide; cell reporter, cycloheximide protein synthesis inhibition counterscreen; max response, %; 300,000 tested, 12% active; in the data active = max response mostly above about 13%, no sharp cut-off; inactive = mostly below about 14%; note: read at 38.3 µM for the half of the compounds with a filed dose
Giardia FBPA inh – blocks Giardia fructose-bisphosphate aldolase activity | 290,000 tested, 0.71% active | Potency, µM (highest dose often 59.6 µM), most hits filed as inhibitors | purified Giardia FBPA; note: nearly all actives have a fitted effect of over 55% in size
Target sequence (A8B2U2 whole entry, looked up): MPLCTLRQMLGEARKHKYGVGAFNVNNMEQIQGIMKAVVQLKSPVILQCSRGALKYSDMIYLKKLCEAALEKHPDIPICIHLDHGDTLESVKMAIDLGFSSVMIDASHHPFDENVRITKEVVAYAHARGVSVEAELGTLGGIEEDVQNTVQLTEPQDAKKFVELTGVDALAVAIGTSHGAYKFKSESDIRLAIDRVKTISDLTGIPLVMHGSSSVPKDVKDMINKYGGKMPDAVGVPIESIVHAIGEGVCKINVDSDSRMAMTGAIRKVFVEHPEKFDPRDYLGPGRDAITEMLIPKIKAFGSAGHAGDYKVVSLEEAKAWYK
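40 nM FBPA preincubated 10 min at RT with compound (up to 57.5 uM final), then substrate plus GAPDH/TPI/NAD/arsenate coupling and diaphorase/resazurin added. Fluorescence read after 20 min at RT, 525/598 nm.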
Tb PYK inh – inhibitors of Trypanosoma brucei pyruvate kinase | 410,000 tested, 0.12% active | Potency, µM (top dose mostly 76.8 µM), actives largely listed as inhibitors | TbPYK enzyme, Kinase-Glo Plus ATP luminescence, 45 min | Q57TT1; note: nearly all actives have a fitted effect of over 50% in size
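Enzyme and substrate buffer are dispensed first and compound is pin-transferred. ADP at 130 uM final then starts the reaction, which runs 45 min at room temperature. Detection reagent is added for 10 min before luminescence is imaged.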
LmPK inhibitor – blocks Leishmania mexicana pyruvate kinase activity; Q27686; AID 1721; 290,000 tested, 0.37% active; Potency, µM (top dose mostly 57.5 µM), actives largely listed as inhibitors; purified LmPK, Kinase-Glo ATP luminescence, 1 h
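In 50 mM imidazole pH 7.2 with 7 mM MgCl2, LmPK (0.1 nM) turned over PEP (0.5 mM) and ADP (0.1 mM) for 1 h at room temperature. Luciferase read-out of ATP.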
RE007 growth inh – less growth of the S. pombe RE007 Vpr strain; S. pombe RE007 Vpr strain, BacTiter-Glo ATP luminescence, 24 h; Potency, µM (top dose mostly 92.2 µM), usual class: inhibitors; 360,000 tested, 0.21% active; active = well fitted falling curve with a large enough effect; inconclusive = small, poorly fitted or top-dose-only effect; inactive = no such curve, though single readings can be large or run the other way; note: nearly all actives have a fitted effect of over 50% in size
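Fission yeast strain RE007, carrying one chromosomally integrated HIV-1 vpr copy, was seeded at OD 0.01 in PMG+AL medium with 23 nL pinned compound. After 24 h at 30 °C and 99% humidity, viability was read by BacTiter-Glo luminescence.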
A number is an active result; [ ] = another dose, or the depositor's remark. This is one part of a sample in which hits are shown more often than they occur. Unless noted, calls come from the whole dose curve; as a rule, active = well fitted curve in the direction sought with a large enough effect; inconclusive = small, poorly fitted or top-dose-only effect, or another doubt; inactive = no such curve, though single readings can be large; an effect the other way counts as inactive or inconclusive.

Screening COc1cccc(CNC(=O)CCS(=O)(=O)Cc2ccc(C)cc2)c1 returned Shiga inhibitor inactive, Cycloheximide cs inactive, Tb PYK inh inactive, LmPK inhibitor inactive and RE007 growth inh inactive.
Screening Nc1nc2ccccc2n1/N=C/c1cccnc1 returned Tb PYK inh inactive and RE007 growth inh inactive.
For NS(=O)(=O)c1ccc(NC(=O)CN2CCCc3ccccc32)cc1 the results were Shiga inhibitor inactive, Cycloheximide cs inactive, Giardia FBPA inh inactive, Tb PYK inh inactive, LmPK inhibitor inactive and RE007 growth inh inactive.
`O=C(CSc1nnc(-c2ccc(Cl)cc2)n1Cc1ccco1)c1cccs1` gave Shiga inhibitor 44, Cycloheximide cs 58, Giardia FBPA inh inactive, Tb PYK inh inactive, LmPK inhibitor inactive and RE007 growth inh inactive.
Screening COc1ccc(Cl)cc1C(=O)NC1=NCCS1 returned Shiga inhibitor inactive, Cycloheximide cs 16, Giardia FBPA inh inactive, Tb PYK inh inactive, LmPK inhibitor inactive and RE007 growth inh inactive.
Screening c1ccc(CSCc2ccccc2)cc1 returned Tb PYK inh inactive and RE007 growth inh inactive.
O=C(Nc1ccc(N2CCOCC2)cc1)c1ccncc1 was read as Shiga inhibitor 32.3, Cycloheximide cs 13.6, Giardia FBPA inh inactive, Tb PYK inh inactive, LmPK inhibitor inactive and RE007 growth inh inactive.
`COc1ccc2c(c1)C1(Nc3ccccc3-c3nc4ccccc4n31)C(=O)N2` (configuration not stated) gave Shiga inhibitor inactive, Cycloheximide cs inactive, Giardia FBPA inh inactive, Tb PYK inh inactive, LmPK inhibitor inactive and RE007 growth inh inactive.
`CCC(C)NC(=O)c1c(-c2ccccc2)c(-c2ccccc2)nn(C)c1=O` (configuration not stated) gave Tb PYK inh inactive.
O=[N+]([O-])c1cc(-c2nnc(-c3ccccc3)o2)ccc1Oc1ccc(Cl)cc1 was read as Shiga inhibitor 60.7, Cycloheximide cs 32.3, Giardia FBPA inh inactive, Tb PYK inh inactive, LmPK inhibitor inactive and RE007 growth inh inactive.
`COc1ccc(C(=O)NCCSc2ccccn2)cc1` gave Shiga inhibitor 53, Cycloheximide cs 32, Giardia FBPA inh inactive, Tb PYK inh inactive, LmPK inhibitor inactive and RE007 growth inh inactive.
For CCC(=O)Nc1ccc(C(=O)Cn2ncc(Cl)c(Cl)c2=O)cc1 the results were Shiga inhibitor 54, Cycloheximide cs 46, Giardia FBPA inh inactive, Tb PYK inh inactive, LmPK inhibitor inactive and RE007 growth inh inactive.
For COC(=O)CSc1nc2cc3c(cc2cc1C#N)OCO3 the results were Shiga inhibitor 89.6, Cycloheximide cs 38.0, Giardia FBPA inh inactive, Tb PYK inh inactive, LmPK inhibitor inactive and RE007 growth inh inactive.
For Cc1cc(NC(=O)Nc2ccc(OCc3ccccc3)cc2)n(C)n1 the results were Shiga inhibitor inactive, Cycloheximide cs inactive, Giardia FBPA inh inactive, Tb PYK inh inactive, LmPK inhibitor inactive and RE007 growth inh inactive.
N#Cc1cccc(-c2cc(NCc3cccnc3)ncn2)c1 was read as Giardia FBPA inh inactive.
For O=C(NN=C1CCC(=NNC(=O)c2ccccn2)CC1)c1ccccn1 the results were Shiga inhibitor 51, Cycloheximide cs 55, Giardia FBPA inh inactive, Tb PYK inh inactive, LmPK inhibitor inactive and RE007 growth inh inactive.
`COc1ccc(/C=N/Nc2nc(=O)[nH]nc2C)cc1[N+](=O)[O-]` gave Shiga inhibitor inactive, Cycloheximide cs inactive, Giardia FBPA inh inactive, Tb PYK inh inactive, LmPK inhibitor inactive and RE007 growth inh inactive.
`O=c1c2sc3ccccc3c2n(Cc2cccc(C(F)(F)F)c2)c(=O)n1Cc1ccco1` gave Tb PYK inh inactive.
Screening O=C(CSCc1ccc(Cl)cc1)N/N=C/c1c(Cl)cccc1Cl returned Shiga inhibitor inactive, Cycloheximide cs inactive, Giardia FBPA inh inactive, Tb PYK inh inactive, LmPK inhibitor inactive and RE007 growth inh inactive.
For O=C1CC(N2CCOCC2)C(=O)N1c1cccc(Cl)c1 (configuration not stated) the results were Shiga inhibitor inactive, Cycloheximide cs inactive, Giardia FBPA inh inactive, Tb PYK inh inactive, LmPK inhibitor inactive and RE007 growth inh inconclusive.
Cc1ccc(/C=N/NC(=O)CSc2nc3ccccc3[nH]2)o1 was read as Shiga inhibitor inactive, Cycloheximide cs 18, Tb PYK inh inactive, LmPK inhibitor inactive and RE007 growth inh inactive.
`COC1(OC)N=C(N)C2(C#N)C(c3ccc(F)cc3)C12C#N` (configuration not stated) gave Shiga inhibitor inactive, Cycloheximide cs inactive, Giardia FBPA inh inconclusive, Tb PYK inh inactive, LmPK inhibitor inactive and RE007 growth inh inactive.
For Cc1cccc(CCn2c(=O)c3ccccc3n(Cc3cccc(F)c3)c2=O)c1 the results were Tb PYK inh inactive.
COc1ccc(C2=NN(C(=O)c3ccccc3)C(c3ccc(OC)c(OC)c3)C2)c(O)c1 (configuration not stated) was read as Shiga inhibitor inactive, Cycloheximide cs inactive, Giardia FBPA inh inactive, Tb PYK inh inactive, LmPK inhibitor inactive and RE007 growth inh inactive.
For CC(C)C(=O)Nc1ccc2nn(-c3ccccc3)nc2c1 the results were Shiga inhibitor 103, Cycloheximide cs 39, Giardia FBPA inh inactive, Tb PYK inh inactive, LmPK inhibitor inactive and RE007 growth inh inactive.
c1csc(CNc2ccc3c(c2)OCCO3)c1 was read as Shiga inhibitor 93, Cycloheximide cs 111, Giardia FBPA inh inconclusive, Tb PYK inh inactive, LmPK inhibitor inactive and RE007 growth inh inactive.
For COc1ccc(Nc2cc(Nc3cc(OC)c(OC)c(OC)c3)ncn2)cc1 the results were Shiga inhibitor inactive, Cycloheximide cs inactive, Giardia FBPA inh inactive, Tb PYK inh inactive, LmPK inhibitor inactive and RE007 growth inh inactive.
COc1ccc(C2=NN(C(=O)/C=C/c3ccccc3)C(c3ccccc3)C2)c(OC(C)=O)c1 (configuration not stated) was read as Shiga inhibitor inactive, Cycloheximide cs inactive, Giardia FBPA inh inactive, Tb PYK inh inactive and LmPK inhibitor inactive.
Cc1ccc(C(=O)N(c2ccccn2)C(C)c2ccco2)cc1 (configuration not stated) was read as Shiga inhibitor inactive, Cycloheximide cs inactive, Giardia FBPA inh inactive, Tb PYK inh inactive, LmPK inhibitor inactive and RE007 growth inh inactive.
For CC(C)c1ccc2c(c1)NC(c1ccc(F)cc1)=NC(c1cccs1)=N2 the results were Tb PYK inh inactive.
Cc1ccsc1/C=C(\C(=O)c1ccc(OC(C)C)cc1)c1nc2ccccc2o1 was read as Shiga inhibitor active, Cycloheximide cs 122.1, Giardia FBPA inh inactive, Tb PYK inh inactive, LmPK inhibitor inactive and RE007 growth inh inactive.
For CCN(CCn1cccn1)C(=O)C1CCC(=O)N(CCN2CCOCC2)C1 (configuration not stated) the results were Shiga inhibitor inactive, Cycloheximide cs inactive, Tb PYK inh inactive, LmPK inhibitor inactive and RE007 growth inh inactive.
For Cc1cc(CNC(=O)Cc2c(F)cccc2Cl)nn1C the results were Shiga inhibitor 34.1, Cycloheximide cs 18.4, Giardia FBPA inh inactive, Tb PYK inh inactive, LmPK inhibitor inactive and RE007 growth inh inactive.

Screening results from PubChem BioAssay.
